Laboratory results reported in PubChem BioAssay AID1159580 (chemical genetic matrix, 2015).
Screen size: about 5,500 compounds; about 2,000 (36%) were called active. Not shown: some 18% with an inconclusive outcome. Cut-off read from the data, not from the text of the source: active = normalized growth mostly below about 0.91 (no sharp cut-off); inconclusive = no clear call, values can overlap the other calls; inactive = mostly above about 0.92. This is one part of the list.

Assay: chemical genetic growth profiling, strain panel (AID 1159580);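 note: tested at 20 µM; growth read once vehicle control cultures reached saturation at 30 °C; 1 = growth at the plate median or of vehicle wells; lower values mean less growth of the strain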
Conditions: S. cerevisiae deletion strains, growth OD
[1] = locus YAL021C, strain ccr4, active compounds read low
[2] = locus YAL026C, strain drs2, active compounds read low
[3] = locus YAL030W, strain snc1, active compounds read low
[4] = locus YBL061C, strain skt5, active compounds read low
[5] = locus YBR009C, strain hhf1, active compounds read low
[6] = locus YBR023C, strain chs3, active compounds read low
[7] = locus YBR171W, strain sec66, active compounds read low
[8] = locus YBR231C, strain swc5, active compounds read low
[9] = locus YBR279W, strain paf1, active compounds read low
[10] = locus YCL011C, strain gbp2, active compounds read low
[11] = locus YCL016C, strain dcc1, active compounds read low
[12] = locus YCL061C, strain MRC1, active compounds read low
[13] = locus YCL069W, strain vba3, active compounds read low
[14] = locus YCR088W, strain abp1, active compounds read low
[15] = locus YDL005C, strain med2, active compounds read low
[16] = locus YDL040C, strain nat1, active compounds read low
[17] = locus YDR001C, strain nth1, active compounds read low
[18] = locus YDR069C, strain doa4, active compounds read low
[19] = locus YDR137W, strain rgp1, active compounds read low
[20] = locus YDR159W, strain sac3, active compounds read low
[21] = locus YDR297W, strain sur2, active compounds read low
[22] = locus YDR334W, strain swr1, active compounds read low
[23] = locus YDR335W, strain msn5, active compounds read low
[24] = locus YDR392W, strain spt3, active compounds read low
[25] = locus YEL003W, strain gim4, active compounds read low
[26] = locus YEL037C, strain rad23, active compounds read low
[27] = locus YEL061C, strain CIN8 (second series), active compounds read low
[28] = locus YER015W, strain faa2, active compounds read low
[29] = locus YER016W, strain bim1, active compounds read low
[30] = locus YER111C, strain swi4, active compounds read low
[31] = locus YER155C, strain BEM2 (second series), active compounds read low
[32] = locus YFR010W, strain ubp6, active compounds read low
[33] = locus YGL167C, strain pmr1, active compounds read low
[34] = locus YGL173C, strain kem1, active compounds read low
[35] = locus YGL227W, strain vid30, active compounds read low
[36] = locus YGL240W, strain doc1, active compounds read low
[37] = locus YGL253W, strain hxk2, active compounds read low
[38] = locus YHR013C, strain ard1, active compounds read low
[39] = locus YHR027C, strain rpn1, active compounds read low
[40] = locus YHR030C, strain SLT2, active compounds read low
[41] = locus YHR079C, strain IRE1, active compounds read low
[42] = locus YHR142W, strain chs7, active compounds read low
[43] = locus YJL092W, strain hpr5, active compounds read low
[44] = locus YJL095W, strain BCK1 (second series), active compounds read low
[45] = locus YJL095W, strain BCK1, active compounds read low
[46] = locus YJL115W, strain asf1, active compounds read low
[47] = locus YJL129C, strain trk1, active compounds read low
[48] = locus YJL154C, strain vps35, active compounds read low
[49] = locus YJL164C, strain tpk1, active compounds read low
[50] = locus YJL166W, strain qcr8, active compounds read low
[51] = locus YJL187C, strain SWE1, active compounds read low
[52] = locus YJR066W, strain TOR1, active compounds read low
[53] = locus YKL160W, strain elf1, active compounds read low
[54] = locus YKR026C, strain gcn3, active compounds read low
[55] = locus YKR091W, strain srl3, active compounds read low
[56] = locus YLL001W, strain dnm1, active compounds read low
[57] = locus YLL026W, active compounds read low
[58] = locus YLL041C, strain sdh2, active compounds read low
[59] = locus YLR027C, strain aat2, active compounds read low
[60] = locus YLR113W, strain HOG1, active compounds read low
[61] = locus YLR221C, strain rsa3, active compounds read low
[62] = locus YLR258W, strain gsy2, active compounds read low
[63] = locus YLR262C, strain YPT6 (second series), active compounds read low
[64] = locus YLR320W, strain mms22, active compounds read low
[65] = locus YLR342W, strain FKS1, active compounds read low
[66] = locus YLR357W, strain rsc2, active compounds read low
[67] = locus YLR370C, strain arc18, active compounds read low
[68] = locus YLR384C, strain iki3, active compounds read low
[69] = locus YML120C, strain ndi1, active compounds read low
[70] = locus YMR058W, strain fet3, active compounds read low
[71] = locus YMR125W, strain sto1, active compounds read low
[72] = locus YMR129W, active compounds read low
[73] = locus YMR205C, strain PFK2, active compounds read low
[74] = locus YMR231W, strain pep5, active compounds read low
[75] = locus YNL071W, strain lat1, active compounds read low
[76] = locus YNL183C, strain NPR1, active compounds read low
[77] = locus YNL209W, strain ssb2, active compounds read low
[78] = locus YNL248C, strain rpa49, active compounds read low
[79] = locus YNL322C, strain KRE1 (second series), active compounds read low
[80] = locus YNR049C, strain mso1, active compounds read low
[81] = locus YOR001W, strain rrp6, active compounds read low
[82] = locus YOR070C, strain gyp1, active compounds read low
[83] = locus YOR080W, strain dia2, active compounds read low
[84] = locus YOR083W, strain WHI5, active compounds read low
[85] = locus YOR106W, strain vam3, active compounds read low
[86] = locus YOR231W, strain MKK1, active compounds read low
[87] = locus YOR265W, strain rbl2, active compounds read low
[88] = locus YOR270C, strain vph1, active compounds read low
[89] = locus YOR290C, strain snf2, active compounds read low
[90] = locus YPL051W, strain arl3, active compounds read low
[91] = locus YPL078C, strain atp4, active compounds read low
[92] = locus YPL106C, strain sse1, active compounds read low
[93] = locus YPL240C, strain hsp82, active compounds read low
[94] = locus YPL256C, strain CLN2, active compounds read low

Measured: normalized growth

O=C(NC1CCCCC1)NC1CCCCC1
inactive: [1] 0.987 | [2] 0.995 | [3] 0.976 | [4] 0.976 | [5] 0.998 | [6] 0.976 | [7] 0.977 | [8] 0.981 | [9] 0.981 | [10] 0.973 | [11] 0.97 | [12] 0.983 | [13] 0.978 | [14] 0.973 | [15] 0.981 | [16] 0.981 | [17] 0.972 | [18] 0.979 | [19] 0.964 | [20] 0.995 | locus YDR195W, strain ref2 0.958 | [21] 0.971 | [22] 0.961 | [23] 0.98 | [24] 0.918 | [25] 0.983 | [26] 0.977 | [27] 0.982 | [28] 0.99 | [29] 0.981 | [30] 0.96 | [31] 0.971 | [32] 0.988 | [33] 0.976 | [34] 0.98 | [35] 0.972 | [36] 0.986 | [37] 0.99 | [38] 0.97 | [39] 1 | [40] 1.08 | [41] 1.07 | [42] 0.956 | [43] 0.981 | [44] 0.973 | [45] 1.07 | [46] 0.969 | [47] 0.953 | [48] 0.972 | [49] 0.995 | [50] 0.985 | [51] 0.979 | [52] 1.01 | [53] 0.977 | [54] 0.972 | [55] 0.977 | [56] 0.966 | [57] 0.981 | [58] 0.982 | [59] 0.991 | [60] 1.03 | [61] 0.976 | [62] 0.972 | [63] 0.96 | [64] 0.974 | [65] 0.975 | [66] 0.977 | [67] 0.983 | [68] 0.951 | [69] 0.969 | [70] 0.987 | [71] 0.96 | [72] 0.977 | [73] 0.969 | [74] 0.978 | [75] 0.985 | [76] 1 | [77] 0.974 | [78] 0.98 | [79] 0.962 | [80] 0.978 | [81] 0.995 | [82] 0.97 | [83] 0.971 | [84] 0.971 | [85] 0.983 | [86] 1.04 | [87] 0.979 | [88] 0.905 | [89] 0.953 | [90] 0.983 | [91] 0.981 | [92] 0.951 | [93] 0.98 | [94] 1.08

NCCNCCNCCN
inactive: [1] 0.984 | [2] 1.01 | [3] 0.998 | [4] 1 | [5] 1.01 | [6] 1.01 | [7] 1 | [8] 0.992 | [9] 0.999 | [10] 0.992 | [11] 1 | [12] 0.986 | [13] 0.995 | [14] 1 | [15] 1.01 | [16] 1 | [17] 0.99 | [18] 1 | [19] 1 | [20] 0.996 | locus YDR195W, strain ref2 0.982 | [21] 0.995 | [22] 1 | [23] 0.998 | [24] 1.01 | [25] 0.999 | [26] 0.994 | [27] 0.998 | [28] 0.991 | [29] 1 | [30] 1 | [31] 1.04 | [32] 0.998 | [33] 0.998 | [34] 1.01 | [35] 1 | [36] 1.02 | [37] 0.994 | [38] 1 | [39] 1 | [40] 1.02 | [41] 1.02 | [42] 0.961 | [43] 0.999 | [44] 0.995 | [45] 0.989 | [46] 1.01 | [47] 0.991 | [48] 1 | [49] 0.997 | [50] 0.994 | [51] 1 | [52] 0.955 | [53] 0.987 | [54] 0.993 | [55] 0.991 | [56] 0.997 | [57] 1.01 | [58] 0.997 | [59] 1 | [60] 0.976 | [61] 0.984 | [62] 1.01 | [63] 0.985 | [64] 1 | [65] 1 | [66] 1.02 | [67] 0.995 | [68] 0.999 | [69] 0.991 | [70] 1 | [71] 1.01 | [72] 0.997 | [73] 1.02 | [74] 1 | [75] 1.01 | [76] 0.946 | [77] 0.998 | [78] 0.975 | [79] 1 | [80] 0.993 | [81] 0.988 | [82] 1 | [83] 1 | [84] 0.985 | [85] 0.986 | [86] 0.995 | [87] 0.996 | [88] 0.937 | [89] 1 | [90] 0.997 | [91] 0.992 | [92] 1.02 | [93] 0.977 | [94] 1.01
